These results are taken from PubChem BioAssay.

The structures appear in SMILES notation. Activity calls are given as the source filed them. Unless noted, how the calls were made is not given here.

Test [1] concerns Wnt5a (protein binding on small-molecule microarray). As to the kind of experiment: Wnt5a binders on small-molecule microarray, primary screen, biophysical, 635/667 nm fluorescence (AID 1142).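 Further: fluorescence read at 667 nm with signal to noise per printed feature.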 To be noted: 635 nm fluorescence, higher = more signal.
Test [2] is described as follows: cell viability in Huh7 cells, primary screen, cytotoxicity control for HCV replication inhibitor project, CellTiter-Glo luminescence, basal, 48 h (AID 1143).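 Further: Huh7 hepatoma cells carrying a hepatitis C replication reporter with no stimulus; test concentration not given here.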 Particulars: Huh7 HCV replicon, higher = more signal, called active from +8 up or from −8 down. In general terms: ATP-based viability assays read luminescence as a measure of living cells.
Test [3] in a line: P. aeruginosa biofilm formation inhibitors, primary screen, PAO1 strain, BacTiter-Glo luminescence, LB-PBS (AID 1144). Particulars: 12 h, higher = more signal.
Test [4] is described as follows: CREB reporter modulators without forskolin, primary screen, cell-based, PC12, CRE-LacZ reporter, unstimulated (AID 1145). To be noted: no forskolin, luminescence, 4.5 h, higher = more signal, called active from +8 up or from −8 down.
Test [5] is described as follows: CREB reporter modulators under forskolin, primary screen, cell-based, PC12, CRE-LacZ reporter, forskolin-stimulated (AID 1146).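 Further: PC12 cells with 6xCRE LacZ reporter stimulated by forskolin 10 µM; beta-galactosidase reporter signal reflecting CREB driven transcription.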 Particulars: luminescence, 4.5 h, higher = more signal, called active from +8 up or from −8 down.
The target of test [6] is Streptavidin (Streptomyces avidinii) (UniProt P22629). In words: streptavidin binders on small-molecule microarray, primary screen, artefact control for SMM compound annotation, biophysical, 635/667 nm fluorescence (AID 1147).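 Further: signal reflects streptavidin binding to arrayed compounds as a control protein.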 Particulars: streptavidin binding, higher = more signal.
The nature of test [7]: small-molecule binders of probe aInhba, primary screen, biochemical, small-molecule microarray, 635/667 nm fluorescence (AID 1148).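 Further: score merges 667nm spot fluorescence with signal-to-noise for antibody binding to printed compounds.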 Particulars: higher = more signal.
Test [8] concerns the target Torsin-1A (Homo sapiens) (UniProt O14656). In words: torsin A binders from cell lysate, primary screen, small-molecule microarray, wild-type, 635/667 nm (AID 1149). Particulars: COS7 hTOR1A-WT lysate, 635 nm fluorescence, higher = more signal.
The target is the same in test [9]. In words: small-molecule binders of mutant TOR1A in lysate, primary screen, cell lysate, small-molecule microarray, COS7 lysate, 635/667 nm fluorescence (AID 1150).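 Further: score pools 667 nm emission and signal to noise measuring lysate protein binding.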 Particulars: COS7 hTOR1A mutant lysate, 635 nm fluorescence, higher = more signal.
In test [10] the test system is Sonic hedgehog protein (Shh). As to the kind of experiment: small-molecule binders of Shh protein, primary screen, biochemical, small-molecule microarray, 635/667 nm fluorescence (AID 1151).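 Further: Shh protein binding to compounds spotted on small-molecule microarray slides; score combines spot fluorescence intensity with signal-to-noise across triplicate slides.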 To be noted: small-molecule microarray binding, 635 nm fluorescence; higher = more signal.
A short description of test [11]: E. coli DRC41 culture turbidity changes, primary screen, E. coli filamentation inducer project, strain DRC41, OD650, 48 h (AID 1152).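 Further: E. coli MC1000 strain DRC41 lacking acrAB efflux pump and sulA.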 To be noted: E. coli DRC41 (acrAB sulA), higher = more signal, called active from +8 up or from −8 down.
Test [12] can be described thus: small-molecule binders of probe aLefty1, primary screen, biochemical, small-molecule microarray, 635/667 nm fluorescence (AID 1153).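 Further: score merges spot fluorescence with signal-to-noise ratio from the scanned slide images.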 To be noted: higher = more signal.
Test [13] is described as follows: PSAC antagonists in infected red cells, primary screen, cell-based, P. falciparum Indochina, OD700, 1 h (AID 1154). To be noted: P. falciparum Indochina infected RBC osmotic lysis, higher = more signal, called active from +8 up or from −8 down.
The nature of test [14]: PSAC antagonists in infected red cells, primary screen, cell-based, P. falciparum Indochina, OD700, 2 h (AID 1155).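 Further: lysis reports solute entry through the parasite surface anion channel PSAC; channel blockers reduce lysis of infected cells.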 To be noted: P. falciparum Indochina infected erythrocytes, osmotic lysis OD700; higher = more signal, called active from +8 up or from −8 down.
Test [15] in a line: osmotic lysis modulators in infected erythrocytes, primary screen, PSAC antagonist project, cell-based, P. falciparum Indochina, OD700, 3 h (AID 1156). Particulars: higher = more signal, called active from +8 up or from −8 down.
A short description of test [16]: PSAC antagonists in infected red cells, primary screen, cell-based, P. falciparum Indochina, OD700, 18 h (AID 1157). To be noted: P. falciparum Indochina infected erythrocytes, osmotic lysis OD700, 18 h; higher = more signal, called active from +8 up or from −8 down.
Test [17] can be described thus: modulators of S6 phosphorylation in cells, primary screen, cell-based, A549, cytoblot, luminescence, serum-stimulated (AID 1158).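 Further: serum-stimulated A549 lung adenocarcinoma cells; signal is phosphorylated S6 detected by cytoblot immunostaining with HRP secondary.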 Particulars: A549 phospho-S6 cytoblot, 5 h, higher = more signal.
Test [18] addresses NADPH oxidase 2 (Homo sapiens) (UniProt P04839). As to the kind of experiment: NOX2-dependent H2O2 signal modulators, primary screen, NOX inhibitor project, cell-based, HEK293-NOX2, PMA-stimulated, Amplex Red fluorescence (AID 1159). Further: test concentration not given here. To be noted: 45 min, higher = more signal, called active from +8 up or from −8 down.
Test [19] has as its target NADPH oxidase 4 (Homo sapiens) (UniProt Q9NPH5). In words: NOX4-dependent H2O2 signal modulators, primary screen, NOX inhibitor project, cell-based, HEK293-NOX4, tetracycline-induced, Amplex Red fluorescence (AID 1160). To be noted: 45 min, higher = more signal, called active from +8 up or from −8 down.
For test [20], the target named is NADPH oxidase 5 (Homo sapiens) (UniProt Q96PH1). As to the kind of experiment: NOX5-dependent H2O2 signal modulators, primary screen, NOX inhibitor project, cell-based, HEK293-NOX5, Amplex Red fluorescence (AID 1161). To be noted: HEK293-NOX5, ionomycin, 45 min, higher = more signal.
Chain of NADPH oxidase 5 (Homo sapiens) (Q96PH1 whole entry, looked up): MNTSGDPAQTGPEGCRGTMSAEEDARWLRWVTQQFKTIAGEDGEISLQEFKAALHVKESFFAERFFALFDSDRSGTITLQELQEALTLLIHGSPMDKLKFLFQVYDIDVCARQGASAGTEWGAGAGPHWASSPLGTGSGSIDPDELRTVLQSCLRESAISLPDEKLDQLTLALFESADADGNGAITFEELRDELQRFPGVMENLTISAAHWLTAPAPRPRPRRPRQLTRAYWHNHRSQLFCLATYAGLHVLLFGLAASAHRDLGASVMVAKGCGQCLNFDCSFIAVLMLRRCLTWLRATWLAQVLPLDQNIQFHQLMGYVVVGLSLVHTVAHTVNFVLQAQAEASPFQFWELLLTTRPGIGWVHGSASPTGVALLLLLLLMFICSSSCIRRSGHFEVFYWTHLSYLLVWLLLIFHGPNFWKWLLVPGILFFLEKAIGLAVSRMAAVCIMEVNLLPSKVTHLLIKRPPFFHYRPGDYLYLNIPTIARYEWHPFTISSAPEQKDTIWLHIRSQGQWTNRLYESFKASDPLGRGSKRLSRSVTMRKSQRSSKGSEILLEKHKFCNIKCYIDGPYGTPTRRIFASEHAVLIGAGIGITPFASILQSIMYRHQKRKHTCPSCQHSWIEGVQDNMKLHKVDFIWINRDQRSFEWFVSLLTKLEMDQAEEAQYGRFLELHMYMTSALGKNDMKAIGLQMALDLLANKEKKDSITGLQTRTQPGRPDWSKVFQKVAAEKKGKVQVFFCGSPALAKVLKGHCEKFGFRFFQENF

Chain of NADPH oxidase 4 (Homo sapiens) (Q9NPH5 whole entry, looked up): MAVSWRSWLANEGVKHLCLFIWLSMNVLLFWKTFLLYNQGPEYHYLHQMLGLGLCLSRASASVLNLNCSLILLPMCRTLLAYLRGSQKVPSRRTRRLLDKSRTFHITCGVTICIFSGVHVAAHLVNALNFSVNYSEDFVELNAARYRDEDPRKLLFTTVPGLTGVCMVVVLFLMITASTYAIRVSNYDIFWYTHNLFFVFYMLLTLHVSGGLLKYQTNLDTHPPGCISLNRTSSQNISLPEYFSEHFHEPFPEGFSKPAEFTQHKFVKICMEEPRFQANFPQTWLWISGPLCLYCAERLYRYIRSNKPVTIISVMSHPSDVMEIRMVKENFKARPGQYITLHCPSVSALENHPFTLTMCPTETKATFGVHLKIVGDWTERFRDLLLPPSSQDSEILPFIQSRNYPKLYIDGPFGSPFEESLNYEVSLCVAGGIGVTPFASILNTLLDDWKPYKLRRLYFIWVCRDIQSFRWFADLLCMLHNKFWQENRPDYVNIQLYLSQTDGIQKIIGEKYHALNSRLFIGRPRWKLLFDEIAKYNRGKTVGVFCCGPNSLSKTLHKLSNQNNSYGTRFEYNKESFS
Chain of Torsin-1A (Homo sapiens) (O14656 whole entry, looked up): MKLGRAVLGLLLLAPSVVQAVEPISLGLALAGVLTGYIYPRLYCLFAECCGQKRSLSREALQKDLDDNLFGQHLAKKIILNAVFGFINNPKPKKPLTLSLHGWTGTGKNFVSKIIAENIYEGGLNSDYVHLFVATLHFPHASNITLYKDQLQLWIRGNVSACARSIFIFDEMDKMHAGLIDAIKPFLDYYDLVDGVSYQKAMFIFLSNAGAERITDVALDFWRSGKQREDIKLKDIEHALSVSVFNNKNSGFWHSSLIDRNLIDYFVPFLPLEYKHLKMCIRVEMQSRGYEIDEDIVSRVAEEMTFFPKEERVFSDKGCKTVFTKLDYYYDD
Chain of Streptavidin (Streptomyces avidinii) (P22629 whole entry, looked up): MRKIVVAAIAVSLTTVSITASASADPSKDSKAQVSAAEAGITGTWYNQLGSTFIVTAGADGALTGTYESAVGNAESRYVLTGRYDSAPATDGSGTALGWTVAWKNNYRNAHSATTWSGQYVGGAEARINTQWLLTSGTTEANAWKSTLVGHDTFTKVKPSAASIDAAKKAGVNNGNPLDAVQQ
Chain of NADPH oxidase 2 (Homo sapiens) (P04839 whole entry, looked up): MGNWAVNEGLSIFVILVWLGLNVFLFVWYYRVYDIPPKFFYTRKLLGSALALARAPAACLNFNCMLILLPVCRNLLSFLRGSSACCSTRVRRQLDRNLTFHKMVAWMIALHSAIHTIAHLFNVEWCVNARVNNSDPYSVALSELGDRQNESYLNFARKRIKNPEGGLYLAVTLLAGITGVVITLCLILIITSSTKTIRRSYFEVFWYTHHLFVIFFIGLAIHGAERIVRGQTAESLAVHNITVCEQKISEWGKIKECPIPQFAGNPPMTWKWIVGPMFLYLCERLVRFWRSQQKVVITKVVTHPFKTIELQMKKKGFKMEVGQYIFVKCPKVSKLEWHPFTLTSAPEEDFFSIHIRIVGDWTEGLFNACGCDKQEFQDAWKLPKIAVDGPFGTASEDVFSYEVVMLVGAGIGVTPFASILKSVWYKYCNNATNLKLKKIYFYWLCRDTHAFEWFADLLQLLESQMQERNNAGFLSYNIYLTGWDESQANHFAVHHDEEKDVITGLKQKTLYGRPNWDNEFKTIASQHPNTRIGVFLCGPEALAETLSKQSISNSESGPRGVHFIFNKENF

Consider `O=C1N(CCS(=O)(=O)c2ccccc2)c2ccccc2C[C@]12N=C(c1ccc(OCCCO)cc1)O[C@@H]2c1ccccc1`, for which the composite z-score in [1] amounted to 0.553; in test [6], 0.404; in test [7] it was 0.0944; with Torsin-1A (Homo sapiens) [8], 0.903; with Torsin-1A (Homo sapiens) [9], 1.41; in [10], 0.372. The same molecule came in with a composite z-score in [12] of 0.732. Moreover, the z-score in [2] was -1.62 (inactive); in test [3], 0.851 (inactive); in test [4], 0.0219 (inactive); in test [5] it was -1.4 (inactive); in [11] it was -0.499 (inactive); in [13] it was 26.3 (active). In addition, the z-score in test [14] is 18.6 (active); in [15] it was 1.85 (inactive); in test [16], 2.95 (inactive); in test [17], -0.18; in [18] it was -0.304 (inactive); in test [19], 0.615 (inactive). This molecule showed a z-score in test [20] of 0.627.

Turning to `COC(=O)[C@@]1(Cc2ccccc2)[C@H]2c3cc(C(=O)N4CCCC4)n(Cc4ccc(OC)c(OC)c4)c3C[C@H]2CN1C(=O)c1ccccc1`, the composite z-score in test [1] was 0.56; in test [6], 0.782; in test [7], 0.715; with Torsin-1A (Homo sapiens) [8], 0.279; with Torsin-1A (Homo sapiens) [9], 1.18; in test [10], -0.121. The composite z-score in test [12] turned out to be 0.347. Further, the z-score in [2] was -1.99 (inactive); in test [3], 0.388 (inactive); in test [4], 0.39 (inactive); in [5], 0.208 (inactive); in test [11], -1.08 (inactive); in test [13], 1.76 (inactive). Moreover, the z-score in test [14] is 0.41 (inactive); in test [15], 2.24 (inactive); in test [16], 0.861 (inactive); in test [17], -0.321; in test [18], 0.136 (inactive); in test [19], 0.104 (inactive). For the same molecule, the z-score in [20] is -3.31.

For the molecule `C=CCOC(=O)[C@H]1[C@@H]2C(=O)O[C@@H](c3ccccc3)[C@@H](c3ccccc3)N2[C@@H](c2ccc(OCCOC(=O)[C@@H]3C[C@@H]4C(=O)N[C@@H](CCCCNC(C)=O)C(=O)N4[C@@H]3c3cccc(OCCO)c3)cc2)[C@]12C(=O)Nc1ccccc12`, the composite z-score is 0.455 in test [1]; -0.35 in test [6]; -0.0342 in test [7]; 1.2 with Torsin-1A (Homo sapiens) [8]; 1.3 in the test with Torsin-1A (Homo sapiens) [9]; 1.54 in test [10]. Also, the composite z-score in test [12] was 0.082. Besides, the z-score was -0.08 (inactive) in test [2]; -0.295 (inactive) in [3]; -0.118 (inactive) in test [4]; -0.656 (inactive) in test [5]; -0.637 (inactive) in [11]; 3.6 (inactive) in [13]. For the same molecule, the z-score was 1.34 (inactive) in test [14]; 2.28 (inactive) in test [15]; 0.621 (inactive) in [16]; -0.52 in test [17]; 1.83 (inactive) in test [18]; 1.4 (inactive) in test [19]. The z-score in test [20] was determined as 0.618.

`CC(C)N1C(=O)C[C@@](C(=O)NCCN2CCOCC2)(c2ccc([N+](=O)[O-])cc2)[C@H]1c1ccc(CO)cc1`: the composite z-score in [1] is -0.182; in test [6] it was -0.919; in test [7], -0.154; with Torsin-1A (Homo sapiens) [8], -2.27; with Torsin-1A (Homo sapiens) [9] it was 1.04; in test [10] it was -1.1. Also, in [12], the composite z-score was -0.832. The z-score in test [2] was -2.94 (inactive); in test [3], -1.4 (inactive); in test [4], -0.295 (inactive); in [5], 0.668 (inactive); in [11], 0.344 (inactive); in test [13], 1.63 (inactive). For the same molecule, the z-score was -0.0494 (inactive) in [14]; 1.53 (inactive) in test [15]; 0.35 (inactive) in test [16]; 0.265 in [17]; -0.54 (inactive) in [18]; -0.685 (inactive) in [19]. This molecule also returned a z-score in [20] of -2.46.
